Test results from PubChem BioAssay (NCI).
This is part of a sample that, as a whole, favours compounds with a hit. Of some 79,000 tested, about 15% had one in any assay. Cut-off read from the data, not from the text of the source: active = growth inhibition above about 70%; inactive = the rest.

How the values were obtained:
[1] = NCI Yeast Anticancer Drug Screen. Data for the rad50 strain (AID 155);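 note: 0% = growth of vehicle-only cultures of the same strain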; conditions: S. cerevisiae rad50 strain growth inhibition; at 50.0 µM; hits give high values
In short: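 Genetically altered yeast (DNA repair pathway); compound treatment; growth inhibition vs vehicle ctrl.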

[2] = NCI Yeast Anticancer Drug Screen. Data for the mec2-1 strain (AID 157); conditions: S. cerevisiae mec2-1 strain, at 50.0 µM, hits give high values
In short: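 Vehicle-treated cultures served as reference for growth inhibition of compound-exposed mec2-1 yeast.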

[3] = NCI Yeast Anticancer Drug Screen. Data for the sgs1 mgt1 strain (AID 161);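 note: 0% = growth of cultures given vehicle only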; conditions: S. cerevisiae sgs1 mgt1 strain, at 50.0 µM, hits give high values
In short: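 Mutant yeast exposed to compound; growth scored against vehicle-only wells.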

[4] = NCI Yeast Anticancer Drug Screen. Data for the cln2 rad14 strain (AID 165);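 note: 0% = growth equal to vehicle treated cultures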; conditions: S. cerevisiae cln2 rad14 strain, at 50.0 µM, hits give high values
In short: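 Each compound was tested on cln2 rad14 yeast. Inhibition of growth was calculated against vehicle-exposed controls.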

[5] = NCI Yeast Anticancer Drug Screen. Data for the bub3 strain (AID 167); conditions: S. cerevisiae bub3 mutant strain, at 50.0 µM, hits give high values
In short: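 Yeast carrying a defined mutation is treated with each compound, and growth is compared with that of vehicle-exposed cells to give inhibition.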

[6] = NCI Yeast Anticancer Drug Screen. Data for the mlh1 rad18 strain (AID 175); conditions: S. cerevisiae mlh1 rad18 strain growth inhibition; at 50.0 µM; hits give high values
In short: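 Vehicle-treated cultures served as the reference for growth inhibition in a yeast strain carrying DNA damage repair alterations exposed to each compound.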

Measured: growth inhibition

CCC/C(CC)=N\Nc1ccc([N+](=O)[O-])cc1[N+](=O)[O-]
inactive: [1] -6.9% | [2] 9.4% | [3] -2.35% | [4] 30.9% | [5] 12.9% | [6] -4.1%

O=C(O)CNC(=O)Cc1ccccc1
inactive: [1] -29.8% | [2] -12.6% | [3] -1.1% | [4] 10.2% | [5] -38.6% | [6] -7.3%

CC(=O)O[C@H]1CC[C@]2(C)[C@H]3C(=O)C=C4[C@@H]5C[C@@](C)(C(=O)O)CC[C@]5(C)CC[C@@]4(C)[C@]3(C)CC[C@H]2C1(C)C
inactive: [1] 31.2% | [2] 23.8% | [3] 41.5% | [4] 52.1% | [5] 26% | [6] -5.75%

Nc1nc(SCc2ccccc2)c2ncn(Cc3ccccc3)c2n1
inactive: [1] 5.75% | [2] -7.55% | [3] -15.1% | [4] 10.5% | [5] -2.9% | [6] 9.55%

O=c1c2ccccc2nc(-c2ccccc2Cl)n1NCC1(O)OCC(O)C(O)C1O (centres undefined)
inactive: [1] 12% | [2] 5.2% | [3] 16.6% | [4] -13.2% | [5] -1.2% | [6] 3.25%

CCN(CC)COC(=O)C(C)(C)C
inactive: [1] -13.1% | [2] 10.6% | [3] -12.9% | [4] -35% | [5] -9.25% | [6] -4.2%

S=C1N(c2ccc(Br)cc2)C2=Nc3ccccc3SC(=C2N=Nc2ccccc2)N1c1ccc(Cl)cc1
inactive: [1] -13.6% | [2] 20.9% | [3] -8.8% | [4] 14.5% | [5] -1.15% | [6] -3%

COc1ccccc1NCC(=O)Nn1c(C)nc2ccc(S(=O)(=O)Nc3ccccc3OC)cc2c1=O
inactive: [1] 2.85% | [2] -18.9% | [3] 20.9% | [4] 16.2% | [5] 1.55% | [6] 0.1%

Cc1ccc(S(=O)(=O)OCC2C(COS(=O)(=O)c3ccc(C)cc3)C3CCC2C2C3C3C2C2(C)C(=O)C3(C)C(c3ccccc3)=C2c2ccccc2)cc1 (centres undefined)
inactive: [1] 0.35% | [2] -5.2% | [3] 4.2% | [4] -5.7% | [5] -5.5% | [6] 12.3%
